Among the data in PubChem BioAssay (EPA / NIEHS) are outcome and AC50 values, retold here.

For orientation: AC50 means the concentration at which the activity in the assay is half-maximal.

Test [1] deals with human Tyrosine Protein Kinase Receptor Tie-2 (Tie2), TEK (gene 7010) (UniProt Q02763). Description: NVS_ENZ_hTie2: NovaScreen (NVS) Enzymatic Assay for human Tyrosine Protein Kinase Receptor Tie-2 (Tie2) (AID 2283225). Put shortly: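 Recombinant human Tie2 kinase activity was read cell-free by fluorescence with electrophoretic mobility shift, 1 hour after dosing. The screen used 25 uM in duplicate, then concentration-response up to 50 uM. Signal loss was scored against DMSO.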
Sequence of human Tyrosine Protein Kinase Receptor Tie-2 (Tie2), TEK (gene 7010) (Q02763 whole entry, looked up): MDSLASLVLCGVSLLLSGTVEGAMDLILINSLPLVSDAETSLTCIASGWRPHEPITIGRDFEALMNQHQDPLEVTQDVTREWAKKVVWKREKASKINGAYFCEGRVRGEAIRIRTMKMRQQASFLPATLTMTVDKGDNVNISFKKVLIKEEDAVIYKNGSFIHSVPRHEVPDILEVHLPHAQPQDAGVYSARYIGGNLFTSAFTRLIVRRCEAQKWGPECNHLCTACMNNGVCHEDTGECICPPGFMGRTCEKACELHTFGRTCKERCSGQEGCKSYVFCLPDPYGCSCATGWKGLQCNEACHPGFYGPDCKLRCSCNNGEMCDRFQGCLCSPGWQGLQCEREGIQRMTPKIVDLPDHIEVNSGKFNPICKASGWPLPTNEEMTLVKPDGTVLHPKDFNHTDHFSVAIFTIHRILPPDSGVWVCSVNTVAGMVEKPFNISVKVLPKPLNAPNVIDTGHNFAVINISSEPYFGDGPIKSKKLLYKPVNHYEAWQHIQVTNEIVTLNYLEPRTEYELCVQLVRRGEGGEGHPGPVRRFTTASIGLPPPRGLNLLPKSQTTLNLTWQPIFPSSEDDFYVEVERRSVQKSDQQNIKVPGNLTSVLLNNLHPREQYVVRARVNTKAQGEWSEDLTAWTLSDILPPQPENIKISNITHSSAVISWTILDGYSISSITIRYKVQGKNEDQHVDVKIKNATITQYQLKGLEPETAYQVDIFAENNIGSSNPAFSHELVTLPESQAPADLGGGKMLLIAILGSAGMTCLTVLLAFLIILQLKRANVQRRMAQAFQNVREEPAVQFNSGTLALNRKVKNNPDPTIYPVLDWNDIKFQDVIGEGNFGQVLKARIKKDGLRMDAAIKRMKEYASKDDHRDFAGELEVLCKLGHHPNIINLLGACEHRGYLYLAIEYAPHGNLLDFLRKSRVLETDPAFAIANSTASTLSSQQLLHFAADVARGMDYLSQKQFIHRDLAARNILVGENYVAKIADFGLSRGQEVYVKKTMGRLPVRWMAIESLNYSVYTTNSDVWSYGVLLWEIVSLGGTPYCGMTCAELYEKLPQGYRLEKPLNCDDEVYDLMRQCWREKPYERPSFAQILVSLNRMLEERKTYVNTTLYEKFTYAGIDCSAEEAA

In test [2] the target is human Vascular Endothelial Growth Factor Receptor 3 (VEGFR3), FLT4 (gene 2324) (UniProt P35916). Description: NVS_ENZ_hVEGFR3: NovaScreen (NVS) Enzymatic Assay for human Vascular Endothelial Growth Factor Receptor 3 (VEGFR3) (AID 2283229). In a few lines:
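Cell-free recombinant VEGFR3 kinase reaction with fluorescent substrate, read 1 h after dosing by electrophoretic mobility shift separation of substrate and product. Single-concentration duplicate screen at 25 uM, then concentration-response up to 50 uM; loss of activity versus DMSO.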

Test [3] has as its target human Vascular Endothelial Growth Factor Receptor 2 (VEGFR2), KDR (gene 3791) (UniProt P35968). The experiment in a line: NVS_ENZ_hVEGFR2: NovaScreen (NVS) Enzymatic Assay for human Vascular Endothelial Growth Factor Receptor 2 (VEGFR2) (AID 2283230). In a few lines:
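Cell-free recombinant VEGFR2 kinase, fluorescent substrate with electrophoretic mobility-shift separation; read 1 h after dosing. Screened at 25 uM in duplicate, hits to concentration-response up to 50 uM; loss-of-signal versus DMSO.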

In test [4] the target is sheep Cyclooxygenase-2 (Cox2), PTGS2 (gene 443460) (UniProt P79208). The experiment in a line: NVS_ENZ_oCOX2: NovaScreen (NVS) Enzymatic Assay for sheep Cyclooxygenase-2 (Cox2) (AID 2283231). In a few lines:
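Enzyme from ovine placenta, cell-free; colorimetric absorbance read 0.66 hour after dosing, loss of signal vs DMSO. Screened in duplicate at 25 uM, then concentration-response up to 50 uM.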

In test [5] the target is rat Adenylate Cyclase, Forskolin Stimulated, Adcy5 (gene 64532) (UniProt Q04400). The experiment in a line: NVS_ENZ_rACFSKBinding: NovaScreen (NVS) Enzymatic Assay for rat Adenylate Cyclase, Forskolin Stimulated (AID 2283232). In a few lines: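 Rat forebrain membrane preparation, cell-free, read 1 h after dosing by filter-based scintillation counting. Primary screen in duplicate at 25 uM; actives (e.g. ≥30% inhibition) rerun in concentration-response up to 50 uM; fit versus DMSO.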

For test [6], the system named is rat Monoamine Oxidase, MAO-A, Peripheral (MAOAP), gene 29253. Description: NVS_ENZ_rMAOAP: NovaScreen (NVS) Enzymatic Assay for rat Monoamine Oxidase, MAO-A, Peripheral (MAOAP) (AID 2283237). In a few lines: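 Rat liver mitochondrial membranes served as the MAO-A source, with enzyme activity measured by radiometric scintillation counting 1.17 hours after dosing. Loss of signal was fitted against DMSO; primary screen used 25 uM in duplicate, follow-up used concentration series.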

In test [7] the target is sheep Cyclooxygenase-1 (Cox1), PTGS1 (gene 443551) (UniProt P05979). The experiment in a line: NVS_ENZ_oCOX1: NovaScreen (NVS) Enzymatic Assay for sheep Cyclooxygenase-1 (Cox1) (AID 2283239).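 Note: actives reduce cyclooxygenase activity so potencies are for inhibitors.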 Put shortly: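 Tested in duplicate at 25 uM, then in concentration series if active, against seminal vesicle extract from sheep. Enzyme activity was measured colorimetrically at 0.66 hour and normalised to DMSO.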

The target in test [8] is rat Monoamine Oxidase, MAO-B, Peripheral (MAOBP), Maob (gene 25750) (UniProt P19643). The experiment in a line: NVS_ENZ_rMAOBP: NovaScreen (NVS) Enzymatic Assay for rat Monoamine Oxidase, MAO-B, Peripheral (MAOBP) (AID 2283242).
Sequence of rat Monoamine Oxidase, MAO-B, Peripheral (MAOBP), Maob (gene 25750) (P19643 whole entry, looked up): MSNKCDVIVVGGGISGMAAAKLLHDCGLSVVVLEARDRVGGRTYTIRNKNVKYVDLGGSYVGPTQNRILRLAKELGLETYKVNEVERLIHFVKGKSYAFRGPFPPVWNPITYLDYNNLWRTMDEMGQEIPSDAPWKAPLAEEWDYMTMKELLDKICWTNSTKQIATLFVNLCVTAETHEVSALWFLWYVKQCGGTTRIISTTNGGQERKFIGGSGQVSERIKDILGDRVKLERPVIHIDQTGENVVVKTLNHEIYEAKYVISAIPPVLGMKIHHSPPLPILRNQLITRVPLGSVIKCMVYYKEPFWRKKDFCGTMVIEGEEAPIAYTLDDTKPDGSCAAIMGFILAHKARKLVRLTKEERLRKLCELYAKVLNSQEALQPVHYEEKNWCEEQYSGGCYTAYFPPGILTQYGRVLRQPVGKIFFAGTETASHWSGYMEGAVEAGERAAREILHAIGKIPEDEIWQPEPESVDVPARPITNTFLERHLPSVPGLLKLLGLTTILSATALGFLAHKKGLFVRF
The target of test [9] is rat Constitutive Nitric Oxide Synthase (CNOS), Nos1 (gene 24598) (UniProt P29476). Description: NVS_ENZ_rCNOS: NovaScreen (NVS) Enzymatic Assay for rat Constitutive Nitric Oxide Synthase (CNOS) (AID 2283236). In a few lines: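 Enzyme activity in rat brain membrane preparation, read 1 h after dosing by filter-based radiometric scintillation counting. Primary screen in duplicate at 25 uM; actives (e.g., ≥30% inhibition) then run in concentration-response up to 50 uM.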
Sequence of rat Constitutive Nitric Oxide Synthase (CNOS), Nos1 (gene 24598) (P29476 whole entry, looked up): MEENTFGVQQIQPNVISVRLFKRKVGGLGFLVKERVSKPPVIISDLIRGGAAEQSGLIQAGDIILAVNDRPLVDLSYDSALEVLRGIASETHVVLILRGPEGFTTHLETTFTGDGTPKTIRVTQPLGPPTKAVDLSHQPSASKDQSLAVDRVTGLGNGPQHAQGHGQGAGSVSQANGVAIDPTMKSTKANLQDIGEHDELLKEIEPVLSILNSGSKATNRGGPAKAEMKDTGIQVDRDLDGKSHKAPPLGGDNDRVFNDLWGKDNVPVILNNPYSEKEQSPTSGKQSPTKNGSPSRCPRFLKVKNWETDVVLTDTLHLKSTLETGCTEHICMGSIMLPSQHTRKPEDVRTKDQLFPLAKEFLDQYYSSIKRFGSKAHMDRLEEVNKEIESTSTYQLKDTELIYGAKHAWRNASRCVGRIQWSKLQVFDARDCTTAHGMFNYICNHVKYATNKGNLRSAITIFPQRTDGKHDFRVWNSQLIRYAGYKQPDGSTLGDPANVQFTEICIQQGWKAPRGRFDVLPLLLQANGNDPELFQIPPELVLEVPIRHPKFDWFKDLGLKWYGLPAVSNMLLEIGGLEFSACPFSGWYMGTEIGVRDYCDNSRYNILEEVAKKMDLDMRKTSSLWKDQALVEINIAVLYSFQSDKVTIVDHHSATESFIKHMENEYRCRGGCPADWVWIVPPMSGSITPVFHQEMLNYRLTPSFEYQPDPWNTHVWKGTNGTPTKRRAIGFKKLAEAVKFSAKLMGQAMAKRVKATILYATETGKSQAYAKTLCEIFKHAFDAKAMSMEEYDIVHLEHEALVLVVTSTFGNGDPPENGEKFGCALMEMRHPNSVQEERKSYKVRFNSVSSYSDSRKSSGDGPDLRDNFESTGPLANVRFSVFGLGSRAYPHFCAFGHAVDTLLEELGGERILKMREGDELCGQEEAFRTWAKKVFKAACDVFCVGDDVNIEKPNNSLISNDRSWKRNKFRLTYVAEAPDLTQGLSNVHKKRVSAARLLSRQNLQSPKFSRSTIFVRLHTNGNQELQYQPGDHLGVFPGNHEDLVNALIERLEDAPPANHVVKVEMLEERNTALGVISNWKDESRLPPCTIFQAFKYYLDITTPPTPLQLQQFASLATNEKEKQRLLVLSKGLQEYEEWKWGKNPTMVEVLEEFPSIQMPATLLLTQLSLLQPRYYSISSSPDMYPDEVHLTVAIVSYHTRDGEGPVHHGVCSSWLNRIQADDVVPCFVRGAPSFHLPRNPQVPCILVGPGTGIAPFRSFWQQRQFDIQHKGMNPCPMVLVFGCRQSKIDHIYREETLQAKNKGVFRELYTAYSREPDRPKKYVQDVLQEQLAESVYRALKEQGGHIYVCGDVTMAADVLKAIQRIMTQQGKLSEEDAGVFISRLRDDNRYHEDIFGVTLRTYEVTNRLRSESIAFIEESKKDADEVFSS

For test [10], the target named is rat Catechol-O-Methyl Transferase (COMT), Comt (gene 24267) (UniProt P22734). The experiment in a line: NVS_ENZ_rCOMT: NovaScreen (NVS) Enzymatic Assay for rat Catechol-O-Methyl Transferase (COMT) (AID 2283235). Put shortly: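 Cell-free enzyme activity with protein extracted from rat dorsal striatum, measured by HPLC with absorbance detection. Compounds screened at 25 uM in duplicate; actives then run in concentration-response up to 50 uM, loss of signal versus DMSO.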

Test [11] concerns the target rat Monoamine Oxidase, MAO-B, Central (MAOBC), Maob (gene 25750) (UniProt P19643). Description: NVS_ENZ_rMAOBC: NovaScreen (NVS) Enzymatic Assay for rat Monoamine Oxidase, MAO-B, Central (MAOBC) (AID 2283238). Put shortly: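 MAO-B activity in rat brain tissue preparation, cell-free, measured radiometrically by scintillation counting 1.17 h after dosing. Screened in duplicate at 25 uM; actives then in concentration-response up to 50 uM. Loss of signal versus DMSO scored.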

The target in test [12] is rabbit Imidazoline 2 Central (I2C), CKB (gene 100009085) (UniProt P00567). Description: NVS_ENZ_rabI2C: NovaScreen (NVS) Enzymatic Assay for rabbit Imidazoline 2 Central (I2C) (AID 2283228). In a few lines: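 Rabbit brain membranes, cell-free; readout by filter-based scintillation counting 1.5 hours after dosing, loss of signal vs DMSO. Initial duplicate test at 25 uM, then concentration-response with 50 uM top concentration.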

Test [13] addresses rat Acetylcholinesterase (AChE), Ache (gene 83817) (UniProt P37136). The experiment in a line: NVS_ENZ_rAChE: NovaScreen (NVS) Enzymatic Assay for rat Acetylcholinesterase (AChE) (AID 2283233). In a few lines:
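Rat brain membrane acetylcholinesterase activity measured colorimetrically 0.33 h after compound addition, loss of signal relative to DMSO. Primary screen in duplicate at 25 uM; actives re-run as concentration-response with 50 uM top concentration.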

In test [14] the target is human Sirtuin 1 (SIRT1), SIRT1 (gene 23411) (UniProt Q96EB6). The experiment in a line: NVS_ENZ_hSIRT1: NovaScreen (NVS) Enzymatic Assay for human Sirtuin 1 (SIRT1) (AID 2283219). In a few lines: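 Cell-free recombinant SIRT1 with a fluorescent substrate; substrate and product separated by electrophoretic mobility shift and read by fluorescence intensity, 1 h after dosing. Primary screen at 25 uM in duplicate; hits re-run in concentration-response up to 50 uM, relative to DMSO.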

For test [15], the target named is human Sirtuin 3 (SIRT3), SIRT3 (gene 23410) (UniProt Q9NTG7). Description: NVS_ENZ_hSIRT3: NovaScreen (NVS) Enzymatic Assay for human Sirtuin 3 (SIRT3) (AID 2283222). Put shortly: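 Cell-free enzyme assay with recombinant protein and fluorescent substrate, product separated by electrophoretic mobility shift; read 1 hour after dosing. Screened in duplicate at 25 uM, then singleton concentration-response up to 50 uM; loss of signal versus DMSO.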

Test [16] concerns bovine Angiotensin II Receptor Type 2 (AT2), gene 407157. The experiment in a line: NVS_GPCR_bAT2: NovaScreen (NVS) G Protein-Coupled Receptor Assay for bovine Angiotensin II Receptor Type 2 (AT2) (AID 2283240). Put shortly: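 Radioligand displacement on bovine cerebellar membranes, 1 hour incubation, filter-based scintillation counting; loss of signal vs DMSO. Duplicate single-point screen at 25 uM, then concentration-response to 50 uM maximum.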

Inconclusive results are not listed. The source made the active and inactive calls. Rule for the calls: active = hit-call score of the fitted dose curve at least 0.9, where 1 is the maximum; inconclusive = response in the unintended direction; inactive = score below 0.9.

Sequence of rat Monoamine Oxidase, MAO-B, Central (MAOBC), Maob (gene 25750) (P19643 whole entry, looked up): as the sequence (P19643 whole entry, looked up) above
Sequence of human Vascular Endothelial Growth Factor Receptor 2 (VEGFR2), KDR (gene 3791) (P35968 whole entry, looked up): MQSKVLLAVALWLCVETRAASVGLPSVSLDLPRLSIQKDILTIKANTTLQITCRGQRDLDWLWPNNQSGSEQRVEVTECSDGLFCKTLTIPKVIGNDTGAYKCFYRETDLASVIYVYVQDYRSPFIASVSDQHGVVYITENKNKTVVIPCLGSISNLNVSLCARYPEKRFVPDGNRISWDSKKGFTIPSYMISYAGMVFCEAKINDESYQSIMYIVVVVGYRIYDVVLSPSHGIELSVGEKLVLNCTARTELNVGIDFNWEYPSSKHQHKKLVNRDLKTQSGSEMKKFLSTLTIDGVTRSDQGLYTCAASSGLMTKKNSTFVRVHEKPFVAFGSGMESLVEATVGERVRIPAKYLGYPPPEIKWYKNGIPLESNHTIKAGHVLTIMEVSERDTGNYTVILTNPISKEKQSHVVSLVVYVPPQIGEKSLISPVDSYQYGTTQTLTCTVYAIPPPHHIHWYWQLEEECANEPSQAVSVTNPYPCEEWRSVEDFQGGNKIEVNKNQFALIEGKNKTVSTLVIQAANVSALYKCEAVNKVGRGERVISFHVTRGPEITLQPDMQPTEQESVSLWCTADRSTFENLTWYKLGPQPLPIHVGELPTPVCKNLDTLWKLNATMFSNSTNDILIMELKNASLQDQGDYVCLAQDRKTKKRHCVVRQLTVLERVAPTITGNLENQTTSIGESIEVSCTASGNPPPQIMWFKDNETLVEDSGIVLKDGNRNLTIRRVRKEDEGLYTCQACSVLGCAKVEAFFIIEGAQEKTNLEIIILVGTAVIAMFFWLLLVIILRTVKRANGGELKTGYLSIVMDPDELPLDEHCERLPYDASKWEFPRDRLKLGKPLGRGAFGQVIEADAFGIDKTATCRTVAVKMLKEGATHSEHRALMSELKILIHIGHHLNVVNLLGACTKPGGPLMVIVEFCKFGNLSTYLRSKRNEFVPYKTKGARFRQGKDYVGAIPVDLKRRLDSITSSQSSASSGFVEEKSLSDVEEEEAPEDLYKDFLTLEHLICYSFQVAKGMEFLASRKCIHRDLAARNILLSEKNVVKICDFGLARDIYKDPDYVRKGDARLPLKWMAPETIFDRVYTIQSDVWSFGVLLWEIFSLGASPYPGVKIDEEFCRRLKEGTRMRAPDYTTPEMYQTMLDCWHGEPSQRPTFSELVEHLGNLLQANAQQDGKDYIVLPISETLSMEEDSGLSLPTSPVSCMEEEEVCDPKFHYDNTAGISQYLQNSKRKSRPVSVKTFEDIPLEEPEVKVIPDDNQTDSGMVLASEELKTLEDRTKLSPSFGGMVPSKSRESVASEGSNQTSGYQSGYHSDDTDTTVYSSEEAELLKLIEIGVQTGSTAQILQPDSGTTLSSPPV
Sequence of rat Acetylcholinesterase (AChE), Ache (gene 83817) (P37136 whole entry, looked up): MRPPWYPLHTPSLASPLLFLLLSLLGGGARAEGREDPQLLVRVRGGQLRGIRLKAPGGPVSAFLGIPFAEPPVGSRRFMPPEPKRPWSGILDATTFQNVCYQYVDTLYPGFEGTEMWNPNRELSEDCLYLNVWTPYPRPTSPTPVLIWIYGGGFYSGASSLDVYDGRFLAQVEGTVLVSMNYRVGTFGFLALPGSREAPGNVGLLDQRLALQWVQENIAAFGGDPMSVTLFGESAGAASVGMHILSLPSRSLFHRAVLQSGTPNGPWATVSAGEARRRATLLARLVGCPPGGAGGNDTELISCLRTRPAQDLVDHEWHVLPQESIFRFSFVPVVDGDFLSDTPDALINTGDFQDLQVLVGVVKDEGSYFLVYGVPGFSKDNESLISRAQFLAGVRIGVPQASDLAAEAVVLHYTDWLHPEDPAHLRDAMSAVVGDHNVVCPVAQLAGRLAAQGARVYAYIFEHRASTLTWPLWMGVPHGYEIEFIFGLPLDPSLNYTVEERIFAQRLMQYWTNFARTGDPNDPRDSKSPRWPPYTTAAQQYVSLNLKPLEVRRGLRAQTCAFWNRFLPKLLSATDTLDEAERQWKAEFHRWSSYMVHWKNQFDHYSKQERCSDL

Regarding `OCCOc1ccccc1`, the compound was called inactive in test [1].

With `Oc1cc(Cl)ccc1Oc1ccc(Cl)cc1Cl`, the call in test [1], in test [2], in test [3], in [5], in [6] and in test [7] was inactive. Also, the compound was classed as inactive in test [8]. In addition, the half-maximal activity concentration (AC50) in test [4] was 18.6 µM (active).

For the compound `Cc1[nH]c(=O)n(C(C)(C)C)c(=O)c1Cl`, the compound was called inactive in test [9].

In the case of `Cc1cc(C)nc(NC(=O)NS(=O)(=O)c2ccccc2C(=O)OC2COC2)n1`, in test [1], the result was inactive. Further, the AC50 in test [9] was 2.58 µM (active).

On to `O=C(O)COc1ccc(Cl)cc1Cl`, for which, in test [10], the compound was called inactive.

As to `C#CCN1C(=O)COc2cc(F)c(N3C(=O)C4=C(CCCC4)C3=O)cc21`, the result in test [4] was inactive. The AC50 in test [11] was 25 µM (active); in [7] it was 1.11 µM (active).

Turning to `O=C(O)C(F)(F)C(F)(F)C(F)(F)C(F)(F)C(F)(F)C(F)(F)C(F)(F)F`, the half-maximal activity concentration (AC50) in [1] was 13.7 µM (active). In addition, the call in test [7] was inactive.

`O=[N+]([O-])c1c(Cl)c(Cl)c(Cl)c(Cl)c1Cl`: in [12], the outcome was inactive.

As for `COP(=O)(OC)OC=C(Cl)Cl`, in test [13], the half-maximal activity concentration (AC50) is 6.37 µM (active). The call in test [7] was inactive.

`COC(=O)c1ccccc1S(=O)(=O)NC(=O)N(C)c1nc(C)nc(OC)n1`: in test [11], the call was inactive.

Take `CNC(=O)Oc1ccccc1OC(C)C`: the concentration at half-maximal activity (AC50) in test [13] was 5.05 µM (active). Also, the result in test [9] was inactive.

Consider `COP(=S)(OC)Oc1ccc(SC)c(C)c1`, for which the outcome in test [2] was inactive.

Take `COc1cc(OC)nc(NC(=O)NS(=O)(=O)c2cc(NC=O)ccc2C(=O)N(C)C)n1`: in test [9], the call was inactive.

On to `[2H]C1([2H])[n+]2ccccc2-c2cccc[n+]2C1([2H])[2H]`, for which, in [9], the call was inactive.

As to `O=C(NC(=O)c1c(F)cccc1F)Nc1ccc(OC(F)(F)C(F)OC(F)(F)F)c(Cl)c1` (configuration not stated), the call in test [1] was inactive.

For the compound `CCCN(CCC)c1c([N+](=O)[O-])cc(C(F)(F)F)cc1[N+](=O)[O-]`, the call in test [4] was inactive. Further, in test [7], the AC50 was 12.8 µM (active).

On to `COP(=S)(OC)Oc1ccc([N+](=O)[O-])cc1`, for which the compound was called inactive in [13] and in test [11].

In the case of `O=[N+]([O-])/N=C1\NCCN1Cc1ccc(Cl)nc1`, in test [12], the AC50 was 11.4 µM (active).

For `CCN(CC)C(=O)SCc1ccc(Cl)cc1`, the outcome in [9] was inactive.

`CCC(C)Nc1c([N+](=O)[O-])cc(C(C)(C)C)cc1[N+](=O)[O-]` (configuration not stated): in [14], the compound was called inactive.

Take `CCC(C)(C)C(=O)OC1=C(c2ccc(Cl)cc2Cl)C(=O)OC12CCCCC2`: the AC50 in [15] is 25 µM (active).

For the compound `CC[C@H](C)[C@H]1O[C@]2(C=C[C@@H]1C)C[C@@H]1C[C@@H](C/C=C(\C)[C@@H](O[C@H]3C[C@H](OC)[C@@H](O[C@H]4C[C@H](OC)[C@@H](O)[C@H](C)O4)[C@H](C)O3)[C@@H](C)/C=C/C=C3\CO[C@@H]4[C@H](O)C(C)=C[C@@H](C(=O)O1)[C@]34O)O2` (tested in a mixture with another compound), the half-maximal activity concentration (AC50) in [14] is 17.2 µM (active); in test [15] it was 5.19 µM (active); in test [1], 36.1 µM (active); in test [4], 8.68 µM (active). The compound was called inactive in test [3] and in test [16].
